# Assay results as given in PubChem BioAssay (Tox21).
# Several values for one entry are separate records, joined by “and”; a condition that tells them apart may be missing. Equal entries are not always repeated. Inconclusive results are not listed. A call without a number means that no potency is given here. Where a structure was tested more than once in an assay, its records may differ in their call. Activity calls are given as the source filed them. Unless noted, calls come from the whole dose curve; as a rule, active = well fitted curve in the direction sought with a large enough effect in the repeat runs; inconclusive = weak or mixed curves; inactive = no such curve, though single readings can be large; an effect the other way counts as inactive or inconclusive.
# Assays:
# [1] = qHTS assay to identify small molecule agonists of the vitamin D receptor (VDR) signaling pathway - cell viability counter screen (AID 743224); conditions: VDR-bla HEK293T viability, CellTiter-Glo luminescence, 16 h; series mostly up to 62.6 µM; note: nearly all actives have a fitted effect of over 50% in size; note: potency is the fitted concentration of half-maximal effect
# Outline: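 Here cell health was gauged by luminescent ATP detection (CellTiter-Glo, 30 min RT) in VDR-bla cells that had been incubated with test compounds for 16 h at 37C and 5% CO2.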
# [2] = qHTS assay to identify small molecule antagonists of the vitamin D receptor (VDR) signaling pathway - cell viability counter screen (AID 743225); conditions: VDR-bla HEK293T viability, CellTiter-Glo luminescence, 16 h; series mostly up to 61 µM; note: nearly all actives have a fitted effect of over 50% in size
# Outline: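 VDR-bla HEK 293T cells, 4 h pre-incubation at 37C, then compound plus 1-alpha,25-dihydroxyvitamin D3 (3 nM final) for 16 h. After the beta-lactamase FRET read, CellTiter-Glo was added to the same wells; luminescence after 30 min at room temperature.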
# [3] = qHTS assay to identify small molecule agonists of the NFkB signaling pathway (AID 1159509; active = well fitted curve in the direction sought with a large enough effect in the signal ratio in the repeat runs, not every such curve was filed as active; the % refers to the signal ratio); conditions: NFkB-bla ME-180 cells, beta-lactamase FRET ratio, 5 h; series mostly up to 61 µM
# Outline: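 NFkB-bla ME-180 cells with a beta-lactamase reporter under an NF-kB response element were plated overnight, treated with compounds in DMSO for 5 hr at 37 C, then loaded with FRET substrate for 1.5 hr at room temperature.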
# [4] = qHTS assay to identify small molecule agonists of the NFkB signaling pathway - cell viability counter screen (AID 1159515; calls by dose curve; note: nearly all actives have a fitted effect of over 55% in size); conditions: NFkB-bla ME-180 viability, CellTiter-Glo luminescence, 5 h; series mostly up to 61 µM
# Outline: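 5 hr compound treatment of NFkB-bla ME-180 cells (2,000/well, seeded overnight beforehand), followed by reporter substrate for 1.5 hr. CellTiter-Glo added afterward; luminescence after 30 min RT.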
# [5] = qHTS assay to identify small molecule agonists of the endoplasmic reticulum stress response signaling pathway (AID 1159516; active = well fitted activation curve with a large enough effect in the signal ratio in the repeat runs, not every such curve was filed as active; the % refers to the signal ratio); conditions: ESRE-bla HeLa, ER stress beta-lactamase reporter, 5 h; series mostly up to 61 µM
# Outline: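 Reporter HeLa cells (ESRE-beta-lactamase) underwent 5 hr compound incubation at 37 C and 5% CO2 in quantitative HTS format. Detection followed 2 hr of FRET substrate loading at room temperature.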
# [6] = qHTS assay to identify small molecule agonists of the endoplasmic reticulum stress response signaling pathway - cell viability counter screen (AID 1159517; calls by dose curve;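 note: HeLa cells carrying an ER stress response element beta-lactamase reporter; nearly all actives have a fitted effect of over 50% in size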); conditions: ESRE-bla HeLa viability, CellTiter-Glo luminescence, 5 h; series mostly up to 61 µM
# Outline: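 Cells, HeLa ESRE-bla; density, 1,500/well; dosing, 5 hr at 37 C, 5% CO2; readout, CellTiter-Glo luminescence after 30 min RT.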
# [7] = qHTS assay to identify small molecule antagonists of the retinoid-related orphan receptor gamma (ROR-gamma) signaling pathway - cell viability counter screen (AID 1159520); conditions: Tet-on RORgamma CHO cells viability, ATP luminescence, 16 h; series mostly up to 92.4 µM; note: nearly all actives have a fitted effect of over 50% in size
# Outline: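 Cytotoxicity was read from cellular ATP (CellTiter-Glo luminescence) after 16 hr at 37 C with 1 uM doxycycline induction. The inducer was added 2 hr after compound transfer to Tet-on ROR gamma CHO cells.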
# [8] = target: Nuclear receptor ROR-gamma (Homo sapiens) (UniProt P51449); assay: qHTS assay to identify small molecule antagonists of the retinoid-related orphan receptor gamma (ROR-gamma) signaling pathway (AID 1159521); conditions: Tet-on RORgamma CHO cells, RORE-luciferase, 16 h; series mostly up to 92.4 µM
# Outline: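 Tet-on RORγ CHO cells carrying a ROR response element–luciferase reporter were pretreated with compounds for 2 h, then induced with 1 uM (final) doxycycline hyclate for 16 h at 37 C. Antagonism was read as decreased ONE-Glo luminescence.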
# [9] = qHTS assay to identify small molecule agonists of the AP-1 signaling pathway - cell viability counter screen (AID 1159525; calls by dose curve; note: nearly all actives have a fitted effect of over 55% in size); conditions: ME-180 AP-1-bla cells viability, ATP luminescence, 5 h; series mostly up to 76.8 µM
# Outline: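 Luminescent ATP readout (Cell Titer Glo, 30 min RT), normalised to DMSO and tetra n-octyl ammonium bromide controls. Cells were ME-180 AP-1-bla in 0.5% dialyzed FBS Opti-MEM, with a 5 h, 37 °C compound exposure.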
# [10] = qHTS assay to identify small molecule agonists of the AP-1 signaling pathway (AID 1159526; calls by dose curve); conditions: ME-180 (cervical carcinoma) AP-1-bla reporter, beta-lactamase FRET ratio, 5 h; series mostly up to 76.8 µM
Structure (SMILES),Potency [1],outcome [2],outcome [3],outcome [4],outcome [5],outcome [6],outcome [7],Potency [8],outcome [9],Potency [10]
Cl[C@H]1OCCO[C@@H]1Cl,inactive,inactive,inactive,inactive,inactive,inactive,inactive,inactive,inactive,inactive
CCSC(=O)N1CCCCCC1,inactive,inactive,inactive,inactive,inactive,inactive,inactive,inactive,inactive,inactive
CNC(=O)O/N=C/C(C)(C)SC,inactive,inactive,inactive,inactive,inactive,inactive,inactive,inactive,inactive,inactive
C=CC(=O)OCCCCCC(C)C,inactive,inactive,inactive,inactive,inactive,inactive,inactive,inactive,inactive,inactive
Cc1cccc(N)c1,inactive,inactive,inactive,inactive,inactive,inactive,inactive,inactive,inactive,inactive
OCc1ccco1,inactive,inactive,inactive,inactive,inactive,inactive,inactive,inactive,inactive,inactive
CNc1cnn(-c2cccc(C(F)(F)F)c2)c(=O)c1Cl,inactive,inactive,inactive,inactive,inactive,inactive,inactive,inactive,inactive,inactive
CC12CC1(C)C(=O)N(c1cc(Cl)cc(Cl)c1)C2=O (stereo not given),inactive,inactive,inactive,inactive,inactive,inactive,inactive,inactive,inactive,inactive
Nc1ccc(N)cc1,inactive,inactive,inactive,inactive,inactive,inactive,inactive,inactive,inactive,inactive
N#CN=C(N)N,inactive,inactive,inactive,inactive,inactive,inactive,inactive,inactive,inactive,inactive
CCOC(=O)CC(SP(=O)(OC)OC)C(=O)OCC (stereo not given),inactive,inactive,inactive,inactive,inactive,inactive,inactive,inactive,inactive,inactive
Clc1cnc(Oc2ccc(Oc3ncc(Cl)cc3Cl)cc2)c(Cl)c1,inactive,inactive,inactive,inactive,inactive,inactive,inactive,inactive,inactive,inactive
CNC(=O)O/N=C(\SC)C(=O)N(C)C,inactive,inactive,inactive,inactive,inactive,inactive,inactive,inactive,inactive,inactive
Cl/C=C/Cl,inactive,inactive,inactive,inactive,inactive,inactive,inactive,inactive,inactive,inactive
CN(C)C(=O)Nc1cccc(C(F)(F)F)c1,inactive,inactive,inactive,inactive,inactive,inactive,inactive,inactive,inactive,inactive
OC[C@@H](O)[C@H]1O[C@@H]2O[C@H](C(Cl)(Cl)Cl)O[C@@H]2[C@H]1O,inactive,inactive,inactive,inactive,inactive,inactive,inactive,inactive,inactive,inactive

Structure (SMILES),Potency [1],outcome [2],outcome [3],outcome [4],outcome [5],outcome [6],outcome [7],Potency [8],outcome [9],Potency [10]
C/C=C/c1ccc2c(c1)OCO2,inactive,inactive,inactive,inactive,inactive,inactive,inactive,inactive,inactive,inactive
O=P1(NCCCl)OCCCN1CCCl (stereo not given),inactive,inactive,inactive,inactive,inactive,inactive,inactive,inactive,inactive,inactive
C[C@H]1C(=O)O[C@@H]2CCN3CC=C(COC(=O)[C@](C)(O)[C@]1(C)O)[C@H]23,inactive,inactive,inactive,inactive,inactive,inactive,inactive,inactive,inactive,inactive
Nc1ncc([N+](=O)[O-])s1,inactive,inactive,inactive,inactive,inactive,inactive,inactive,inactive,inactive,inactive
CC[N+](=O)[O-],inactive,inactive,inactive,inactive,inactive,inactive,inactive,inactive,inactive,inactive
O=C/C=C/c1ccccc1,inactive,inactive,inactive,inactive,inactive,inactive,inactive,inactive,inactive,inactive
CCOP(=S)(OCC)Oc1ccc([N+](=O)[O-])cc1,inactive,inactive,inactive,inactive,inactive,inactive,inactive,inactive,inactive,inactive
CC(C)c1cccc(C(C)C)c1O,inactive,inactive,inactive,inactive,inactive,inactive,inactive,inactive,inactive,inactive
c1ccc2c(c1)CCCC2,inactive,inactive,inactive,inactive,inactive,inactive,inactive,inactive,inactive,inactive
Cc1ccc(N=C=O)cc1N=C=O,inactive,inactive,inactive,inactive,inactive,inactive,inactive,inactive,inactive,inactive
Nc1nc(N)nc(NC2CC2)n1,inactive and 43.6 µM (active),inactive,inactive,inactive,inactive,inactive,inactive,inactive,inactive,inactive
Cc1cc(O)ccc1Cl,inactive,inactive,inactive,inactive,inactive,inactive,inactive,inactive,inactive,inactive
FC(F)(F)c1ccc(Cl)cc1,inactive,inactive,inactive,inactive,inactive,inactive,inactive,inactive,inactive,inactive
COc1nc(NC(C)C)nc(NC(C)C)n1,inactive,inactive,inactive,inactive,inactive,inactive,inactive,inactive,inactive,inactive
CC(=O)/C=C/c1ccccc1,inactive,inactive,inactive,inactive,inactive,inactive,inactive,inactive,inactive,inactive
